Screens: PubChem, The Scripps Research Institute Molecular Screening Center
Hits are enriched below; roughly 2.9% of the tested compounds scored in any of these assays.
KLK7 zymogen act = proKLK7 zymogen activators, primary screen, biochemical, fluorescence intensity; Kallikrein-7 (Homo sapiens), P49862; purified proKLK7, EDANS-DABCYL substrate fluorescence; 100% is mature enzyme control, 0% vehicle; activation, % at 7 µM; actives 0.9% (n = 370,000);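 active = activation above the mean of all tested compounds plus 3 SD, computed per campaign excluding outliers beyond control limits, cut at about 13% in these data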
PLC-gamma1 inh = PLC-gamma1 enzyme inhibitors, primary screen, biochemical, fluorescence, purified enzyme. fluorogenic substrate. actives 0.84% (n = 370,000). 1-phosphatidylinositol 4,5-bisphosphate phosphodiesterase gamma-1 (Homo sapiens), P19174. inhibition, % at 12.2 µM; in the data active = inhibition above about 9.5%
ADAM10 inh = human ADAM10 inhibitors, primary screen, biochemical, QFRET, HTS. Disintegrin and metalloproteinase domain-containing protein 10 (Homo sapiens), O14672. recombinant ADAM10, EDANS/DABCYL FRET peptide cleavage, 3 h. inhibition, % at 7 µM. actives 0.62% (n = 370,000). AID 720582, 2013;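 active = inhibition above a per-campaign cutoff equal to the mean of compounds falling between control-based bounds plus 3 SD, cut at about 20% in these data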
Target sequence (O14672 214-748 limits assumed): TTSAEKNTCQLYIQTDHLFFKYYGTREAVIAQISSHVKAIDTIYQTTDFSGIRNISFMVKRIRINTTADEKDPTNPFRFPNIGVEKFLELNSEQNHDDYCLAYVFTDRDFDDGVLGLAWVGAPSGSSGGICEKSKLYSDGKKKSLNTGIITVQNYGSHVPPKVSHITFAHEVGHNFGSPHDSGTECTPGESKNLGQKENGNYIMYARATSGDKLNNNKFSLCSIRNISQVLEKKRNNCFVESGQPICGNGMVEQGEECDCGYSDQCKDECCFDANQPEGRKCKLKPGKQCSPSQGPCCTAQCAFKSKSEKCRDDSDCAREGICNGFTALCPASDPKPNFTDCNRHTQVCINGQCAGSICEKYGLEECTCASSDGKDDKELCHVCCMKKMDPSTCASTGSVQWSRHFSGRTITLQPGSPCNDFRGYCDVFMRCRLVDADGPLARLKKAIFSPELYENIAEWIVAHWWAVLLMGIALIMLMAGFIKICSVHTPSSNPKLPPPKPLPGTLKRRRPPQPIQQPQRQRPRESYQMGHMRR
PLC-beta3 inh = human PLC-beta3 inhibitors, primary screen, biochemical, fluorescence | 1-phosphatidylinositol 4,5-bisphosphate phosphodiesterase beta-3 (Homo sapiens), Q01970 | Purified PLC-beta3, fluorogenic substrate | inhibition, % at 12.2 µM | actives 0.18% (n = 370,000); in the data active = inhibition above about 11%
ADAM17 inh = ADAM17 inhibitors, primary screen, biochemical, QFRET; actives 0.83% (n = 370,000); AID 720648, 2013; inhibition, % at 6.95 µM; recombinant ADAM17, EDANS/DABCYL FRET peptide cleavage;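 active = inhibition above the mean of compounds lying between control limits plus 3 SD, set per campaign, cut at about 8.5% in these data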
KLK7 act conf = proKLK7 zymogen activators, confirmation, biochemical, fluorescence intensity, triplicate | shares compounds with KLK7 zymogen act | purified proKLK7, EDANS-DABCYL substrate fluorescence; scaled: vehicle 0, mature enzyme 100 | activation, % at 7 µM | actives 68% (n = 3,200) | AID 686949, 2013;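 active = activation, as change over the incubation, above the mean of all tested compounds plus 3 SD, cut at about 13% in these data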
EDANS-DABCYL int = EDANS-DABCYL substrate optical interference, artefact control for kallikrein-7 zymogen activator project, biochemical, fluorescence intensity, high throughput. activation, % at 7 µM. actives 80% (n = 3,200). shares compounds with KLK7 zymogen act. no enzyme, 4 h; solvent 0%, active enzyme control 100%;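 active = activation above the all-compound mean plus 3 SD, ignoring values outside control-based bounds, cut at about 4.8% in these data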;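 note: value is the 4 h activation minus the activation read at time zero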
K7 EDANS ctr = counter-screen for kallikrein-7 activators: EDANS-DABCYL interference, dose response; shares compounds with KLK7 zymogen act; EDANS-DABCYL peptide fluorescence interference, no enzyme; EC50, µM; actives 20% (n = 250);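 active = compounds that raise the fluorescence signal in this interference counterscreen, with EC50 at or below 10 µM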;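 note: intact quenched peptide substrate alone read at 355 nm excitation and 520 nm emission; signal is fluorescence gain from T0 to T4 after four hours at room temperature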
Of the large screens only hits and unclear results are named; the others gave an inactive call (follow-up assays come after a bar, where shown).

CC(=O)Nc1cncc(-c2cccc(C(=O)NCCN(C)C)c2)n1	none
CN(C)c1ccc(/C=C/c2cccc[n+]2[O-])cc1	KLK7 zymogen act 32 | KLK7 act conf 216 | EDANS-DABCYL int 236
CCOC(=O)C(C)Sc1nc2c(c(-c3cccs3)c1C#N)CCC2 (stereo not given)	none
COc1ccc(/C=N/NC(=O)c2nnn(-c3nonc3N)c2-c2cccs2)cc1OC	KLK7 zymogen act 32.1 | KLK7 act conf 216.8 | EDANS-DABCYL int 352.8
O=C(c1ccc(F)cc1)c1cn[nH]c1-c1ccccc1O	none
O=C(O)c1cccc(NS(=O)(=O)c2ccc3c4c(cccc24)C(=O)N3)c1	none
CC(O)C(NS(=O)(=O)c1ccc(Cl)cc1)C(=O)OCC(=O)c1c[nH]c2ccccc12 (stereo not given)	none
COc1cccc(NC(=O)NNC(=O)CCc2ccc(O)c(O)c2)c1	KLK7 zymogen act 19 | KLK7 act conf 13 | EDANS-DABCYL int 16
Cc1ccc(NS(=O)(=O)c2ccc(NC(=O)c3cccs3)cc2)c(C)c1	none
c1ccc(C2Nc3ccccc3-c3nc4ccccc4n32)cc1 (stereo not given)	KLK7 zymogen act 66 | KLK7 act conf inactive | EDANS-DABCYL int 5.4
OC(CNCCNc1ncccc1C(F)(F)F)Cn1ccc2ccccc21 (stereo not given)	none
COc1ccc(/C=C/C(=O)NC2=NCCS2)cc1OC	KLK7 zymogen act 15.1 | KLK7 act conf 48.1 | EDANS-DABCYL int 46.8
COC(=O)C1=CNC=C(C(=O)OC)C1c1ccc(Cl)cc1	KLK7 zymogen act 14 | KLK7 act conf 81 | EDANS-DABCYL int 80
COc1cc(/C=N/NC(=O)c2nnn(-c3nonc3N)c2-c2cccs2)ccc1O	none
Cc1cccn2c(=O)c3cc(C(=O)NCCCN4CCCC4=O)n(C)c3nc12	KLK7 zymogen act 14 | KLK7 act conf inactive | EDANS-DABCYL int 15
N=c1c(C(=O)NCC2CCCO2)cc2c(=O)n3ccccc3nc2n1C1CCCCC1 (stereo not given)	KLK7 zymogen act 35.0 | KLK7 act conf inactive | EDANS-DABCYL int inactive
Cc1cccc(C(=O)Nc2ccccc2C(=O)OCC(=O)Nc2ccc(C#N)cc2)c1	KLK7 zymogen act 17 | KLK7 act conf inactive | EDANS-DABCYL int inactive
C/C=C(\C)C(=O)Nc1cccc(C2=NOC3(C2)C[C@@H](C(N)=O)N(C(=O)c2cc([N+](=O)[O-])cc([N+](=O)[O-])c2C)C3)c1 (stereo not given in full)	none
Cc1sc2nc3ccc(NCc4ccco4)nn3c(=O)c2c1C	KLK7 zymogen act 17 | KLK7 act conf 74 | EDANS-DABCYL int 70
COC(=O)C1=CN(Cc2ccc(OC)c(OC)c2)C=C(C(=O)OC)C1c1cccc(O)c1	KLK7 zymogen act 17 | KLK7 act conf inactive | EDANS-DABCYL int inactive
Cc1ccc(-c2cn3cccnc3n2)cc1NC(=O)c1cccs1	KLK7 zymogen act 33.0 | KLK7 act conf 35.2 | EDANS-DABCYL int 39.0
CCCCCCCCN1C(=O)[C@@H](CC(=O)NCCCC)C[C@@]2(C(=O)OC)C1=C[C@H](COCc1ccccc1)O[C@@H]2C	none
C=Cc1ccc(C(=O)Nc2nnc(-c3cccnc3)s2)cc1	none
COc1ccc(Oc2coc3cc(OC(=O)/C=C/c4ccccc4)ccc3c2=O)cc1	none
